The values below come from PubChem BioAssay (NCATS).

The target in assay [1] is Retinaldehyde dehydrogenase 3 (Homo sapiens) (UniProt P47895). In words: qHTS for Inhibitors of the Aldehyde Dehydrogenase Family (ALDH1A3) Confirmatory screens (AID 2061311). Note: potency is the fitted concentration of half-maximal effect; nearly all actives have a fitted effect of over 60% in size. On the technique in general: In qHTS, concentration-response curves come from the screen itself.
Assay [2] has as its target Aldehyde dehydrogenase 1A1 (Homo sapiens) (UniProt P00352). Kind of assay: qHTS for Inhibitors of the Aldehyde Dehydrogenase Family (ALDH1A1) Confirmatory screens (AID 2061316). Note: potency is the fitted concentration of half-maximal effect; nearly all actives have a fitted effect of over 65% in size.
The target of assay [3] is Retinaldehyde dehydrogenase 3 (Homo sapiens) (UniProt P47895). Kind of assay: qHTS for Inhibitors of the Aldehyde Dehydrogenase Family (ALDH1A3) Primary screen (AID 2061315).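 Note: plate controls were DMSO vehicle for no effect and reference inhibitor for full effect.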
A short description of assay [4]: BET inhibitor-based combinations targeting novel dependencies in MECOM-rearranged (r) AML: SET-2 cell line (AID 2202231).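 For viability: plate controls were DMSO treated cells for no effect and wells without cells for full effect.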 Note: nearly all actives have a fitted effect of over 35% in size. Note: potency is the fitted concentration of half-maximal effect. The following applies: SET-2 AML cells viability, CellTiter-Glo luminescence, 48 h; viability: hits give low values, concentration not given here. The procedure, abridged:
(§1)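 Each compound was tested at eleven concentrations on cells seeded at 500/well. After two days' incubation, ATP-based luminescence reported viability; responses relative to DMSO and blank wells yielded AUC and cell-line-centred Z-AUC.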
(In general: Cellular ATP, detected with luciferase, serves as a proxy for viable cell number.)

Assay [5] is described as follows: BET inhibitor-based combinations targeting novel dependencies in MECOM-rearranged (r) AML: OCI-AML3 cell line (AID 2202232). Note: nearly all actives have a fitted effect of over 35% in size. Note: potency is the fitted concentration of half-maximal effect. The following applies: Potency: OCI-AML3 viability. The procedure, abridged: as §1
Assay [6] can be described thus: BET inhibitor-based combinations targeting novel dependencies in MECOM-rearranged (r) AML: MV-4-11 cell line (AID 2202233). Note: nearly all actives have a fitted effect of over 45% in size. Note: potency is the fitted concentration of half-maximal effect. The procedure, abridged: (§2)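 First, 500 cells per well were seeded; next, drugs were pinned as 11-point doses; then plates sat 48 hr in the incubator; finally CellTiter-Glo was added and luminescence read, with AUC and Z-AUC computed.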
The nature of assay [7]: BET inhibitor-based combinations targeting novel dependencies in MECOM-rearranged (r) AML: UCSD-AML1 cell line (AID 2202235). Note: nearly all actives have a fitted effect of over 40% in size. Note: potency is the fitted concentration of half-maximal effect. The procedure, abridged:
as §2

Assay [8] can be described thus: BET inhibitor-based combinations targeting novel dependencies in MECOM-rearranged (r) AML: AML-191 cell line (AID 2202236; note: nearly all actives have a fitted effect of over 35% in size; note: potency is the fitted concentration of half-maximal effect). The procedure, abridged: as §1
Assay [9] is described as follows: BET inhibitor-based combinations targeting novel dependencies in MECOM-rearranged (r) AML: HNT-34 cell line (AID 2202234). Note: nearly all actives have a fitted effect of over 35% in size. Note: potency is the fitted concentration of half-maximal effect. The procedure, abridged: as §2
Assay [10] is described as follows: BET inhibitor-based combinations targeting novel dependencies in MECOM-rearranged (r) AML: AML-194 cell line (AID 2202237; note: nearly all actives have a fitted effect of over 40% in size; note: potency is the fitted concentration of half-maximal effect). The procedure, abridged: as §1
Assay [11] has as its target Aldehyde dehydrogenase, mitochondrial (Homo sapiens) (UniProt P05091). In words: qHTS for Inhibitors of the Aldehyde Dehydrogenase Family (ALDH2) Primary screen (AID 2061308).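 Note: plate controls were vehicle for no effect and reference inhibitor for full effect; nearly all actives have a fitted effect of over 55% in size.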
The target of assay [12] is Retinaldehyde dehydrogenase 3 (Homo sapiens) (UniProt P47895). In words: qHTS for Inhibitors of the Aldehyde Dehydrogenase Family (ALDH1A3) Validation screen (AID 2061312). Note: % is set by controls: 0 for no effect and ±100 for the full control effect; nearly all actives have a fitted effect of over 45% in size.
Assay [13] concerns the target Retinal dehydrogenase 2 (Homo sapiens) (UniProt O94788). Kind of assay: qHTS for Inhibitors of the Aldehyde Dehydrogenase Family (ALDH1A2) Confirmation screens (AID 2061314). Note: potency is the fitted concentration of half-maximal effect; nearly all actives have a fitted effect of over 65% in size.

Structures are written as SMILES. Inconclusive results are not listed. Values without a mark were called inactive. Calls of active or inactive are those of the source. Calls come from the whole dose curve; as a rule, active = well fitted curve in the direction sought with a large enough effect; inconclusive = small, poorly fitted or top-dose-only effect, or another doubt; inactive = no such curve, though single readings can be large; an effect the other way counts as inactive or inconclusive.

As for `COc1cccc(CNc2ccc(S(=O)(=O)Nc3nc(C)c(C)s3)cc2)c1O`, the Potency in assay [1] was 12.7 µM (active); in assay [2], 10.1 µM (active).

Turning to `CC(=O)OCC1=C(C(=O)O)N2C(=O)[C@@H](N)[C@H]2SC1`, the Potency entry in [3] was “inactive”.

Regarding `COc1cc([C@@H]2c3cc4c(cc3[C@@H](O)C3COC(=O)C32)OCO4)cc(OC)c1O` (stereo partly specified), the Potency in assay [4] is 0.468 µM (active); in [5], 0.296 µM (active); in assay [6], 0.372 µM (active); in assay [7], 0.332 µM (active); in assay [8], 0.296 µM (active).

By viability is commonly meant a read-out of living cells in per cent, often relative to untreated cells. In the case of `C/C(O)=C(\C#N)C(=O)Nc1cc(Br)ccc1Br`, the viability in assay [4] is 90%. Besides, the Potency result in [5], in [9], in [7] and in assay [8] was “inactive” throughout.

Turning to `Cc1c(N)nc([C@H](CC(N)=O)NC[C@@H](N)C(N)=O)nc1C(=O)N[C@H](C(=O)N[C@@H](C)[C@H](O)[C@@H](C)C(=O)N[C@@H](C(=O)NCCc1nc(-c2nc(C(=O)NCCC[S+](C)C)cs2)cs1)[C@@H](C)O)C(O[C@H]1O[C@H](CO)[C@H](O)[C@@H](O)[C@H]1O[C@H]1O[C@H](CO)[C@@H](O)[C@H](OC(N)=O)[C@@H]1O)c1cnc[nH]1` (stereo partly specified), in [4], the viability is 100%. Further, the Potency result in assay [5], in assay [7], in assay [8] and in [10] was “inactive” in each case. The Potency was 4.56 µM (active) in [6] and 8.11 µM (active) in [9].

Regarding `C[C@@H](C1CC[C@@]2(O)C3=CC(=O)[C@@H]4C[C@@H](O)[C@@H](O)C[C@]4(C)[C@H]3CC[C@]12C)[C@H](O)CCC(C)(C)O` (stereo partly specified), in [4], the viability was 104%. For the same compound, the Potency entry in assay [5], in assay [6], in [9], in assay [8] and in [10] was “inactive” in each case.

For `c1cncc(OC[C@@H]2CCN2)c1`, the Potency entry in assay [3] was “inactive”.

On to `CC(C)[C@]12O[C@H]1[C@@H]1O[C@@]13[C@@]1(C)CCC4=C(COC4=O)[C@@H]1C[C@@H]1O[C@@]13C2=O`, for which the Potency in [4] is 0.0833 µM (active); in assay [5], 0.059 µM (active); in [7], 0.0742 µM (active); in assay [10], 0.332 µM (active).

Take `N[C@@H]1C[C@H]1c1ccccc1`: in [4], the viability was 95.9%. The Potency result in assay [5] and in [10] was “inactive” each time.

Turning to `C[C@]12CC[C@H](O)CC1=CC[C@@H]1[C@@H]2CC[C@]2(C)C(=O)CC[C@@H]12`, the Potency entry in assay [11], in assay [3], in assay [5], in assay [7] and in assay [8] was “inactive” in each case. The viability in [4] was 109%.

Regarding `CN(C)NC(=O)CCC(=O)O`, the viability in [4] is 87.9%. The Potency result in assay [5], in [6], in assay [9], in assay [8] and in assay [10] was “inactive” throughout.

For `CN1Cc2c(ccc3c2OCO3)[C@@H]2[C@H]1c1cc3c(cc1C[C@@H]2O)OCO3`, the Potency entry in [11] and in [3] was “inactive” throughout.

Regarding `C=C[C@H]1CN2CCC1C[C@@H]2[C@@H](O)c1ccnc2ccccc12` (stereo partly specified), in assay [4], the viability was 98.5%. In addition, the Potency entry in assay [5], in [9], in assay [7] and in assay [10] was “inactive” in each case. The Potency in assay [6] is 5.9 µM (active).

Take `COC[C@H]1OC(=O)c2coc3c2[C@@]1(C)C1=C(C3=O)[C@@H]2CC[C@H](O)[C@@]2(C)C[C@H]1OC(C)=O`: the Potency in [4] was 18.6 µM (active); in assay [5], 10.5 µM (active); in assay [9], 5.25 µM (active); in assay [8] it was 7.42 µM (active); in [10] it was 8.33 µM (active).

On to `O=C(O)c1ccc(O)c2ncc(N3CCCNCC3)cc12`, for which the Potency result in assay [3] was “inactive”.

Consider `CCN1CCN(C(=O)Cc2ccc(Nc3ncc(F)c(Nc4ccc(C(=O)Nc5ccccc5Cl)cc4)n3)cc2)CC1`, for which the Potency result in [11] and in assay [3] was “inactive” throughout. Also, the Potency was 5.25 µM (active) in [4], 2.95 µM (active) in assay [5], 1.48 µM (active) in assay [6] and 6.61 µM (active) in assay [8].

In the case of `Cn1c(CCCCCCC(=O)NO)nc2cc(N(CCCl)CCCl)ccc21`, the Potency in assay [4] was 2.63 µM (active); in assay [5] it was 2.35 µM (active); in assay [6], 1.48 µM (active); in assay [9], 2.95 µM (active).

For the compound `C[C@H]1CCC/C=C/C2C[C@H](O)C[C@H]2[C@H](O)/C=C/C(=O)O1` (stereo partly specified), the Potency entry in [11] and in assay [3] was “inactive” in each case. Also, the Potency is 0.332 µM (active) in assay [4], 0.417 µM (active) in [5], 0.209 µM (active) in [7] and 0.372 µM (active) in assay [10].

On to `O=C(Nc1ccncc1)C(=O)c1cn(Cc2ccc(Cl)cc2)c2ccccc12`, for which the Potency was 0.525 µM (active) in assay [4]; 0.417 µM (active) in [5]; 0.296 µM (active) in [6]; 0.332 µM (active) in assay [7]; 0.263 µM (active) in [8].

As for `C[N+]1(C)C2CCC1CC(OC(=O)c1c[nH]c3ccccc13)C2` (stereo unspecified), the Potency entry in assay [12] is “inactive”.

Regarding `COc1ccc(-n2c(C)cc(-c3nnc4n3CCCCC4)c2C)cc1`, the Potency was 10.1 µM (active) in assay [1], 12.7 µM (active) in [13] and 12.7 µM (active) in assay [2]. Further, the Potency result in assay [3] is “inactive”.

Consider `COc1cc2c(cc1F)C(c1ccccc1Cl)=Nc1c(n[nH]c1C)N2`, for which the Potency in [4] was 13.2 µM (active); in assay [5] it was 3.72 µM (active); in [6], 1.86 µM (active); in assay [8], 1.66 µM (active); in assay [10], 2.35 µM (active).
